Bioassay records as filed in PubChem BioAssay.
Compounds with a hit are over-represented: about 9.2% of the library has one in this group of screens.
Rab9 promoter act = qHTS Assay for Rab9 Promoter Activators; Huh7 Rab9 promoter-luciferase reporter, luminescence, 24 h; Potency, µM (top dose mostly 9.22 µM), for the others: at the highest dose activation, negative = inhibition, most hits filed as activators; hit rate 2.8% among 320,000; also: % of control where 0% means no effect; nearly all actives have a fitted effect of over 60% in size
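Luciferase signal after 10 min detection reagent at ambient indicates Rab9 promoter upregulation; stably transfected Huh7 cells were treated 24 h with compound in DMSO at 37 °C, 5% CO2.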
ELG1 genotoxic = qHTS screen for small molecules that induce genotoxicity in human embryonic kidney (HEK293T) cells expressing luciferase-tagged ELG1 | Potency, µM (top dose mostly 46 µM), for the others: at the highest dose activity change, positive = activation, usual class: activators | AID 504466, 2011 | hit rate 1.3% among 330,000 | HEK293T ELG1-luciferase reporter, luminescence, 16 h; also: % of control where 0% means no effect; nearly all actives have a fitted effect of over 60% in size
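Cells (2,000/well) expressing the ELG1-luciferase fusion are dosed by pin tool and kept 16 hr at 37 °C, 5% CO2. Signal comes from ONE-Glo luciferase reagent after 30 min at room temperature.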
FLuc counter = qHTS profiling assay for firefly luciferase inhibitor/activator using purifed enzyme and Km concentrations of substrates (counterscreen for miR-21 project) | Luciferin 4-monooxygenase (Photinus pyralis), P08659 | purified FLuc, Km substrates, luminescence inhibition | Potency, µM (doses to about 57.5 µM), inactives show at the top dose activity change, negative = inhibition, usual class: inhibitors | hit rate 6.9% among 360,000;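 also: plate controls were vehicle for no effect and reference inhibitor for full effect; nearly all actives have a fitted effect of over 55% in size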
Target sequence (P08659 whole entry, looked up): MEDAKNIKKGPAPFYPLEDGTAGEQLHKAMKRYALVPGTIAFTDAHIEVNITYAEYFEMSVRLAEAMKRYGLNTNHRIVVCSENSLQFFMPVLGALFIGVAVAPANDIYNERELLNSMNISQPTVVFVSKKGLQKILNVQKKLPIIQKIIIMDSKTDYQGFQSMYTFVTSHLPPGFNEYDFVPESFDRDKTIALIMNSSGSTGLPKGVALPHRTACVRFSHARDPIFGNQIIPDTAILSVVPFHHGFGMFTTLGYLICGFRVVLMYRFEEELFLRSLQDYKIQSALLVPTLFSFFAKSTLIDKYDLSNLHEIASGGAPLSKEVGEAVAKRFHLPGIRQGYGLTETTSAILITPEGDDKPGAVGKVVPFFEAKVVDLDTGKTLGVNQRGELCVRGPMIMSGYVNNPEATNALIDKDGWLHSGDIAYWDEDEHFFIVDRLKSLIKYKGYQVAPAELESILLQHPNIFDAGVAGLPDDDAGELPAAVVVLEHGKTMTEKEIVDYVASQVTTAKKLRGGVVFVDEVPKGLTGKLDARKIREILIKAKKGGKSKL
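Purified P. pyralis luciferase, 10 nM final, with Km-level 10 uM D-luciferin and 10 uM ATP in 50 mM Tris acetate pH 7.5, 10 mM Mg acetate, 0.01% Tween-20, 0.05% BSA; 6-point qHTS titration about 60 µM downward; luminescence read.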
ELG1 DNA repair = qHTS screen for small molecules that inhibit ELG1-dependent DNA repair in human embryonic kidney (HEK293T) cells expressing luciferase-tagged ELG1 | HEK293T ELG1-luciferase reporter, luminescence, 16 h; DNA damage induced by 5-fluorouridine | Potency, µM (series often up to 46.1 µM), for the others: at the top dose activity change, negative = inhibition, actives largely listed as inhibitors | hit rate 2.3% among 330,000 | AID 504467, 2011; also: % is scaled to controls: 0 for no effect and ±100 for the full control effect; nearly all actives have a fitted effect of over 55% in size
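Step one: seed 2,000 cells per well. Step two: pin-transfer compound or DMSO alongside 5-fluorouridine. Step three: incubate 16 hr, 37 °C, 5% CO2. Step four: add ONE-Glo, wait 30 min, read luminescence.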
NPC1 prom act = qHTS Assay for NPC1 Promoter Activators; Huh7 NPC1 promoter luciferase reporter, 24 h; Potency, µM (titrated, usually from 9.22 µM), for the others: at the highest dose activation, actives largely listed as activators; hit rate 2.4% among 320,000; AID 485313, 2010; also: % of control where 0% means no effect; nearly all actives have a fitted effect of over 60% in size
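In 1536-well qHTS, Huh7 cells harboring an NPC1 promoter–luciferase construct received compound for 24 h; activation was quantified by luminescence following luciferase reagent addition.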
SMN2 splice up = qHTS Assay for Enhancers of SMN2 Splice Variant Expression; HEK293 SMN2-luciferase splicing reporter, luminescence, 30-36 h; Potency, µM (series often up to 46.1 µM), without a hit: at the highest dose activity change, positive = activation, actives largely listed as activators; hit rate 2.8% among 210,000; AID 1458, 2008; also: % of control where 0% means no effect; nearly all actives have a fitted effect of over 55% in size
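HEK293 cells carry an SMN2 […]–luciferase reporter in which exon 7 inclusion puts luciferase in frame. Cells were plated 10-12 h before compound addition, then incubated 30-36 h at 37C. ONE-Glo luminescence was read; sodium butyrate at 4.5 mM final served as control.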
* marks the source's active call; other numbers are inactive results; ? = inconclusive; / = no result shown. Calls follow the shape of the dose curve; as a rule, active = well fitted curve in the direction sought with a large enough effect; inconclusive = small, poorly fitted or top-dose-only effect, or another doubt; inactive = no such curve, though single readings can be large; an effect the other way counts as inactive or inconclusive. Potency is read from the fitted curve at half-maximal effect.

SMILES	Rab9 promoter act	ELG1 genotoxic	FLuc counter	ELG1 DNA repair	NPC1 prom act	SMN2 splice up
Cc1nc(-c2ccc(NC(=O)CC(C)C)cc2)cs1	3.16µM*	?	7.57µM*	?	2.82µM*	11.2µM*
C=CCNC(=S)N(CC)c1cccc2ccccc12	-2.3%	-1.5%	-0.9%	0.6%	-8.9%	6.2%
O=C1c2ccccc2C(=O)C1c1ccc2ccccc2n1	1µM*	0.13µM*	0.169µM*	?	?	1µM*
Cc1cc(C)nc(NS(=O)(=O)c2ccc(NC(=O)c3cc(-c4ccccc4)nc4ccccc34)cc2)n1	1.3%	-0.2%	?	-0.9%	2.1%	9.0%
COc1ccc2cc(OCC(=O)NNC(=O)Nc3ccc(C(C)=O)cc3)ccc2c1	13.2%	?	-4.2%	?	28.8%	/
Cc1cc(C)c(S(=O)(=O)NCC23C=CC(O2)C2C(=O)N(c4ccccc4)C(=O)C23)c(C)c1 (configuration not stated)	-2.9%	-3.2%	-2.8%	2.0%	1.4%	-3.6%
CCCc1nn(C)c(C(=O)Nc2cccc(Cl)c2)c1Cl	?	?	21.3µM*	?	25.8%	-22.4%
CC(=O)CSc1ncnc2nc[nH]c12	-0.1%	-3.3%	1.3%	-7.0%	-4.9%	-19.4%
FC(F)(F)c1nc2ccccc2nc1N/N=C\c1ccccc1	6.9%	1.0%	15.1µM*	26.0%	0.1%	-17.8%
N/C(=N\OC(=O)CSc1ccccc1)c1ccccn1	26.7%	?	13.5µM*	?	27.4%	/
CC(C)C(=O)N1CCN(c2ccc(NC(=O)COc3ccccc3[N+](=O)[O-])cc2)CC1	-30.8%	-25.5%	3.7%	9.2µM*	-2.3%	-81.0%
CC(C)(C)C(=O)NC(=S)Nc1ccccn1	-2.0%	5.7%	-4.3%	?	-1.2%	16.2%
O=C(CN1C(=O)c2cccc([N+](=O)[O-])c2C1=O)OCC(=O)N1CCCCC1	21.2%	-2.7%	8.49µM*	?	8.2%	/
COc1ccc(C(=O)Nc2ccc3c(c2)nc2n3CCSC2)cc1	?	?	7.57µM*	?	2.82µM*	10.3%
COc1ccc(C(=O)/C=C/c2ccc3c(c2)OCCO3)cc1	?	19.1%	1.69µM*	?	4.8%	/
Cc1cc(/C=C(\C#N)c2nc3ccccc3[nH]2)c(C)n1C	2.24µM*	?	0.953µM*	?	3.55µM*	11.2µM*
O=C(Nc1ccc(-c2n[nH]c(=S)o2)cc1)c1ccccc1Br	-0.8%	3.2%	15.1µM*	7.0%	3.6%	/
COc1ccccc1C(=O)Nc1ccc(Br)cc1C	?	10.3%	16.9µM*	?	?	/
Cn1cnc2cc(NC(=O)COc3ccccc3)ccc21	23.7%	?	23.9µM*	?	12.1%	/
COc1ccc(N2CC(C(=O)N[C@H](C(=O)NC(C)c3ccccc3)C(C)C)CC2=O)cc1 (some centres not stated)	-4.0%	1.8%	0.2%	-7.2%	-0.5%	/
O=S(=O)(NCc1ccccn1)c1ccccn1	2.9%	-0.9%	0.5%	14.5%	0.2%	/
CC1CCN(S(=O)(=O)N2CCC(C(=O)NCc3ccccc3Cl)CC2)CC1	/	/	-4.1%	/	/	/
Cc1ccnc(NC(=S)NC(=O)c2ccco2)c1	2µM*	?	12µM*	?	2µM*	87.8%
Cc1ccc(C)c(N(CC(=O)NCCSCc2ccco2)S(C)(=O)=O)c1	-5.3%	0.5%	3.5%	?	-1.1%	13.6%
Cc1ccc(S(=O)(=O)Nc2nc(C)c(C(=O)Nc3ccccc3)s2)cc1	0.9%	-1.3%	-18.2%	8.3%	-3.1%	?
SMILES	Rab9 promoter act	ELG1 genotoxic	FLuc counter	ELG1 DNA repair	NPC1 prom act	SMN2 splice up
CCCN1C(=O)C(NC(=O)c2ccccc2OC)(C(F)(F)F)C(C(=O)OC)=C1C (configuration not stated)	/	/	-2.7%	/	/	-15.5%
COc1ccc(OCC(=O)Nc2ccc(N3CCOCC3)c(Cl)c2)cc1	0.3%	-11.2%	-17.4%	?	1.1%	20.7%
Fc1ccc(/C=N/NC(=S)Nc2cccnc2)cc1	26.6%	23.1µM*	?	5.3%	16.1%	1.4%
COc1cccc(C(=O)Nc2ccc(S(=O)(=O)Nc3onc(C)c3C)cc2)c1	3.6%	1.0%	?	?	7.9%	-5.1%
Cc1ccccc1OCC(=O)Nc1ccc(N2CCN(C)CC2)c(Cl)c1	28.7%	?	12µM*	?	?	/
NS(=O)(=O)c1ccc(CCNC(=O)c2ccc[nH]c2=S)cc1	-0.2%	0.8%	3.6%	4.3%	-3.2%	/
CC1CN(C(=O)c2cccc(C(=O)N3CC(C)OC(C)C3)c2)CC(C)O1 (configuration not stated)	-5.2%	3.4%	3.6%	1.1%	-6.2%	-22.4%
O=C(Nc1ccccc1O)c1ccc(Cl)cc1	?	?	26.9µM*	?	3.16µM*	-13.2%
COc1ccc(/C=C/c2nnc(NC(=O)COc3ccc(C)cc3)s2)cc1	3.5%	9.6%	-0.6%	25.0%	21.0%	5.01µM*
O=C(COC(=O)c1cc(=O)[nH]c2ccccc12)Nc1nc(-c2ccccc2)cs1	18.8%	14.7%	-7.2%	?	10.1%	?
Cc1ccc(OCC(=O)Nc2ccc3c(c2)OC(F)(F)O3)c([N+](=O)[O-])n1	-1.3%	1.5%	6.5%	2.7%	-4.9%	-11.4%
CCCCSc1nsc(NC(C)=O)n1	1.41µM*	?	10.7µM*	?	2.24µM*	17.8µM*
Nc1nc2ccc(S(=O)(=O)c3ccc4nc(N)sc4c3)cc2s1	3.9%	-3.1%	11.1%	21.7%	-2.3%	-11.8%
O=C(/C=C/c1ccc2ccccc2n1)c1cc(Br)ccc1O	5.6%	11.6%	8.49µM*	?	-0.2%	/
COc1ccc(OCC(O)CN2CCC(CN3C(=O)c4cccc5cccc(c45)C3=O)CC2)cc1 (configuration not stated)	-0.8%	-0.5%	1.5%	8.3%	1.8%	-6.4%
